The record followed here is PubChem BioAssay AID463190 (Sanford-Burnham Center for Chemical Genomics, 2010).

The campaign covered roughly 330,000 compounds. About 7,300 (2.2%) were called active. Only a selection was taken, and actives are over-represented in it overall. Values without a mark were called inactive.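 The calls were made as follows: active = inhibition of at least 40%; inactive = the rest.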

This experiment is described as follows: growth inhibition of tim10-1 ts yeast – luminescence, uHTS, primary screen (AID 463190).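 Also: mutant grown at 25 °C; 0% = DMSO wells with yeast and 100% = wells holding no yeast.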 The conditions noted are these: S. cerevisiae tim10-1 ts strain growth, BacTiter-Glo, 24 h; at 20 µM; stronger effect = higher value.
In general, inhibition refers to the relative decrease from the control value, in per cent. Consider `COC(=O)c1ccc(CNC(=O)c2ccc(S(=O)(=O)N3CCCCCC3)cc2)cc1`, for which the inhibition was 14.2%.

Regarding `O=C(NCCCn1ccnc1)/C(=C\c1ccccc1F)NC(=O)c1ccccc1`, the inhibition was -16.4%. As for `CCc1ccc(-c2cc(C(=O)NCc3ccco3)c3ccccc3n2)s1`, the inhibition was 45.4% (active).

Turning to `COc1ccc(Cc2nnc(NC(=O)c3cc(OC)c(OC)c(OC)c3)s2)cc1OC`, the inhibition is 8.1%. As for `FC(F)(F)c1cccc(-c2cc3ccccc3nc2N2CCCC2)c1`, the inhibition is -16.8%. For `C/C(=N\OC(=O)c1ccccc1)c1c(C)nc2cc(C)ccn12`, the inhibition is 5.99%.

Turning to `O=CN1CCN(C(=O)c2ccc3c(c2)OCO3)CC1`, the inhibition is -19.2%.

As to `COc1ccc(-c2cc(C3CCN(c4ncccc4[N+](=O)[O-])CC3)[nH]n2)cc1`, the inhibition is 49.2% (active).

For `CC1=NN(C(N)=S)C(=O)C1N=Nc1cc(Cl)ccc1Cl` (stereo not given), the inhibition was 38.6%.

For `CCOC(=O)c1cc(C(C)C)sc1NC(=O)COC(=O)c1nccnc1N`, the inhibition is 9.86%. The value for `CCOC(=O)C1CCN(C(=O)C2CCCN(S(=O)(=O)c3ccc(OC)c(Cl)c3)C2)CC1` (stereo not given) was -9.18%. `Cc1cccc(NC(=S)NCCN(C2CCCCC2)C2CCCC2)c1`: the inhibition was 28.1%.

For `O=C(O)C(c1ccccc1)C1(O)CCCCC1` (stereo not given), the inhibition was 2.11%.

Take `Cc1ccc(C)c(N2CCN(C(=O)CCCCn3c(=O)[nH]c4ccccc4c3=O)CC2)c1`: the inhibition is 40.7% (active). Turning to `c1ccc2c(c1)CCc1snnc1-2`, the inhibition was -9.47%. With `CCOc1ccc2nc(N3CCCN(C(=O)Nc4ccccc4C)CC3)c(C#N)cc2c1`, the inhibition was 42.1% (active). In the case of `CCOC(=O)c1c(NC(=O)c2ccc(S(=O)(=O)N(C)CC3CCCO3)cc2)sc2c1CC(C)(C)NC2(C)C` (stereo not given), the inhibition was 3.46%. Take `O=C(COc1ccccc1F)NNC(=O)c1ccc(N2CCCCC2)c([N+](=O)[O-])c1`: the inhibition was 41.3% (active). Consider `C=C(C)Cn1c(C)cc(C)c(S(=O)(=O)c2ccccc2C)c1=O`, for which the inhibition was 27.4%. On to `CCOc1ccccc1Oc1cn[nH]c1-c1ccc(OC)cc1O`, for which the inhibition was -13%. Consider `CCOC(=O)Cc1csc(SCC(=O)NC(C)C23CC4CC(CC(C4)C2)C3)n1` (stereo not given), for which the inhibition was 43.5% (active). On to `O=C(c1cccc(C(=O)N2CCN(c3ccc(F)cc3)CC2)c1)N1CCN(c2ccc(F)cc2)CC1`, for which the inhibition is 40.1% (active).

Regarding `COc1ccnc(Oc2ccccc2)n1`, the inhibition is -10.3%.

Consider `CCCN(CCC)c1c([N+](=O)[O-])c(=O)oc2ccccc12`, for which the inhibition is 11%. The value for `Cc1ccc(SC(CC(=O)c2ccc(C(C)(C)C)cc2)C(=O)O)cc1` (stereo not given) was 40.7% (active). Take `CCOC(=O)COn1c(=O)c(-c2ccc(OCC)cc2)[n+]([O-])c2ccccc21`: the inhibition was 31.6%.

`S=C(NCc1cccnc1)Nc1ccc(Cl)cc1Cl`: the inhibition was 15%.

On to `COc1ccccc1OCCNCC(O)COc1cccc2[nH]c3ccccc3c12` (stereo not given), for which the inhibition was 22.3%. Regarding `Cc1csc(NC(=S)Nc2cccc(Cl)c2)n1`, the inhibition is 29.1%. `CCCCCCCCCCCCCCCC(=O)OC/C=C(C)/C=C/C=C(C)/C=C/C1=C(C)CCCC1(C)C`: the inhibition is 40.7% (active). Consider `Cn1c(=O)c2c(nc(SCC(=O)Nc3ccccc3N3CCCCC3)n2C)n(C)c1=O`, for which the inhibition was -4.92%.

`CCC(C)N(C)C1CCN(C(=S)Nc2ccc(OC)cc2)CC1` (stereo not given): the inhibition was 2.23%. The same measure for `Cc1ccc(-c2csc(-c3cc(C)on3)n2)cc1`: 11.2%; for `CN1C/C(=C/c2cccs2)C(=O)/C(=C\c2cccs2)C1`: 19.2%; for `Cc1cc(OCC(=O)N2CCN(c3ncccn3)CC2)ccc1Cl`: 16%. With `CN(CC(=O)Nc1c(Cl)cccc1Cl)C(=O)c1ccncc1`, the inhibition was 1.02%. In the case of `Cc1nc(-c2ccc([N+](=O)[O-])cc2)c(-c2ccccc2)o1`, the inhibition was 14.6%. As for `Cc1c(NC(=O)Nc2ccccc2Cl)sc(=S)n1C`, the inhibition was 12%. On to `CCOC(=O)c1ccc(N2C(=O)CC(N3CC(C)OC(C)C3)C2=O)cc1` (stereo not given), for which the inhibition is 29.9%.

Regarding `Cn1cc(/C=C/C(=O)N2CCCC(C(=O)c3ccc(C(F)(F)F)cc3)C2)cn1` (stereo not given), the inhibition is 24.9%. On to `C=Cn1c(C(=O)O)ccc1-c1ccc(OC)cc1`, for which the inhibition was 4.85%. Consider `CCOC(=O)c1[nH]c2c(c1-c1ccccc1)C(=O)CC(c1ccc(Cl)cc1)C2` (stereo not given), for which the inhibition was 11.7%. The value for `CCOP(=O)(OCC)C(Nc1cccc(C)c1)c1ccc(F)cc1` (stereo not given) was 20.8%.

As for `CCC1(C)NC(=O)N(CC(=O)N2CCN(c3cccc(Cl)c3)CC2)C1=O` (stereo not given), the inhibition is 9.91%. As for `CCN1C(=NCCc2cccnc2)N[C@@H](c2ccccc2)C(C(=O)OC)=C1C`, the inhibition is 0.495%. As for `Cc1nn(-c2ccccc2)c2c1C(c1ccc(F)cc1)C(C#N)=C(N)O2` (stereo not given), the inhibition is 24%. `CN1c2ccccc2-c2nc3ccccc3n2C1c1ccco1` (stereo not given): the inhibition was 42.1% (active).

As for `NC(=O)N/N=C\c1cccs1`, the inhibition was -3.46%. On to `Cc1ccc(CS(=O)(=O)c2ncc(Cl)c(C(=O)Nc3nnc(C)s3)n2)cc1`, for which the inhibition was 20.6%. Take `Cc1nc(NC(=O)c2cccc(Cl)c2)sc1-c1csc(Nc2cccc(Cl)c2)n1`: the inhibition was -8.28%. In the case of `CCc1cc(C(=O)Nc2nnc(C3CC3)s2)sc1C`, the inhibition is 14.7%. `Cc1ccc(/C(N)=N/OC(=O)COc2ccc(Cl)c(C)c2)cc1`: the inhibition was 41.2% (active). For `CN(C(=O)CSc1nnc(Nc2ccccc2)s1)C1CCS(=O)(=O)C1` (stereo not given), the inhibition is 8.97%. The same measure for `COc1ccccc1C(=O)NCC(=O)NCCSc1ccc(Br)cc1`: 12.5%; for `COC(=O)Cc1ccc(NC(=S)NCc2ccc(Cl)cc2)cc1`: 20.1%. Take `O=C(CN1CCN(C2CCCCC2)CC1)Nc1ccccc1N1CCCCC1`: the inhibition is -10.4%. With `COc1cc(C(=O)OCc2cc(=O)n3ccsc3n2)ccc1OC(C)C`, the inhibition is -4.26%.

For the molecule `CCCCC(O)(CCCC)C(=O)NN(C(=O)CCl)c1ccccc1`, the inhibition is 49.5% (active). Take `CCC(C)(C)n1nnnc1CN1CCN(c2nc3ccc(C)cc3cc2C#N)CC1`: the inhibition was 40.7% (active). The same measure for `C/C(=N/O)c1ccc(N2C(=O)C3C4C=CC(C3C2=O)C2C3C(=O)N(c5ccc(/C(C)=N/O)cc5)C(=O)C3C42)cc1` (stereo not given): 6.62%. The same measure for `COc1ccc(/C=C/C(=O)Nc2c(C)nn(C)c2C)cc1COc1ccc(Br)cc1`: 29.4%; for `COCC1CCN(C(=O)C2CCC(=O)N(CC3CCCCC3)C2)CC1` (stereo not given): -9.11%.

Consider `Cc1ccc(-c2cn3cc([N+](=O)[O-])ccc3n2)cc1`, for which the inhibition is -1.69%. For the molecule `O=C(Nc1cccc([N+](=O)[O-])c1)N1CCc2ccccc2C1`, the inhibition was 13.3%.

In the case of `COc1ccc2ccn(C)c2c1`, the inhibition was -6.1%.

With `COc1ccccc1/C=C/C(=O)NC1CC2CCC1C2` (stereo not given), the inhibition was 19.5%. Regarding `C=C(C)c1cccc(C(C)(C)NC(=O)NCCN(CC)CC)c1`, the inhibition is 15.8%. The same measure for `Cc1cc2nc(-c3ccc(NC(=O)c4cccnc4)cc3)oc2cc1C`: 12.5%. `COc1ccc(-c2oc3ncn(Cc4ccco4)c(=N)c3c2-c2ccc(OC)cc2)cc1`: the inhibition was 41.7% (active).

Regarding `Cn1c(-c2sccc2OCc2cccc(C(F)(F)F)c2)n[nH]c1=S`, the inhibition is 43.5% (active). As for `C=CCn1c(SCc2c(C)noc2C)nc2sc3c(c2c1=O)CCC(C)C3` (stereo not given), the inhibition is -4.33%. On to `O=C(CSc1nc(Nc2ccccc2)nc(N2CCOCC2)n1)Nc1cc(Cl)ccc1O`, for which the inhibition is -0.275%. The value for `N/C(=N\OC(=O)c1ccc([N+](=O)[O-])cc1)c1ccccn1` was 37.6%; that for `CCOC(=O)/C(N=Nc1cc(C(=O)O)cc(C(=O)O)c1)=C(\O)CCl` was 11%; that for `Cc1ccc(-c2ccc(=O)n(CC(=O)NCCCN3CCCCC3)n2)cc1` was -3.38%.

As to `CCc1cc(C(=O)c2ccc(OC)cc2)c(NC(=O)CN2CCN(C)CC2)s1`, the inhibition was 17.7%. Consider `Cc1ccc(-c2csc(NCCc3nc4cc(Cl)c(Cl)cc4n3CCOCCO)n2)cc1`, for which the inhibition is 33.4%. For `S=c1[nH]nc(-c2ccco2)n1/N=C/c1ccc(Br)s1`, the inhibition is 22.5%. Turning to `COc1ccc(S(=O)(=O)c2c[nH]c(=S)[nH]c2=O)cc1Cl`, the inhibition was -8.62%. The value for `O=S(=O)(c1ccc(F)cc1)n1ccc(-c2cnc(-c3ccccc3)s2)n1` was 24.1%. With `Fc1ccccc1-c1cc2cc3c(cc2cn1)OCO3`, the inhibition was -19.8%.

Take `Cc1ccc(-c2csc(NC3OC(=O)c4ccccc43)n2)cc1` (stereo not given): the inhibition is 5.08%. As for `CCn1c(/C=C/c2ccc([N+](=O)[O-])o2)nc2ccccc2c1=O`, the inhibition was 69.9% (active).

On to `COc1ccccc1C(=O)NNC(=O)c1ccc(NC(=O)c2ccccc2)cc1`, for which the inhibition is -9.84%. With `CC1CCc2sc3nc(N4CCN(CCO)CC4)n4ncnc4c3c2C1` (stereo not given), the inhibition was 40.6% (active).

For `O=C(NC(=S)Nc1ccccc1N1CCCCC1)c1ccc(F)cc1`, the inhibition is 32.4%. As to `CCOC(=O)C1Sc2[nH]c(=O)sc2C(c2ccc(Cl)cc2)C1C(=O)OCC` (stereo not given), the inhibition is 48.6% (active).

Regarding `COc1ccc(N2C(=O)CC(Sc3n[nH]c(-c4ccc(C)cc4)n3)C2=O)cc1` (stereo not given), the inhibition is 54.7% (active). With `O=C(CN1CCN(c2nc(-c3ccccc3)cs2)CC1)NCc1ccc2c(c1)OCO2`, the inhibition was 30.8%. In the case of `O=C(NC(Cc1ccc(O)cc1)C(=O)O)/C(=C/c1ccccc1)NC(=O)c1ccccc1` (stereo not given), the inhibition is -12.7%.
